# Experimental data taken from ChEMBL document CHEMBL1157539, “Thousands of chemical starting points for antimalarial lead identification” (Nature, 2010).
# Test system: Plasmodium falciparum
# Test: GSK_TCMDC: Inhibition of Plasmodium falciparum 3D7 in whole red blood cells, using parasite LDH activity as an index of growth. Test compounds present at 2uM
# Assay type: functional
row,Compound,Inhibition [%]
1,CC1(C)N=C(N)N=C(N)N1OCCCc1ccccc1.Cl,96
2,O=C(NCCN1CCC(NC(=O)c2ccc(-c3ccccn3)s2)CC1)c1ccc(Cl)c(Cl)c1.O=C(O)C(F)(F)F,97
3,Cc1cc(N2CCCC2=O)ccc1-c1ccc(C(=O)N2CCC(Oc3cccc(Cl)c3)CC2)cc1,99
4,O=C(/C=C/c1ccc(C(F)(F)F)cc1)NCCCCCN1CCN(C(=O)Nc2ccc(Cl)cc2)CC1,88
5,O=C(NC1CCCCN(Cc2ccccc2O)C1)c1cc(F)cc(F)c1.O=C(O)C(F)(F)F (stereo not given),89
6,COc1ccc(CNC2CCN(C)CC2)cc1-c1ccc(S(=O)(=O)NCc2ccccc2)s1.O=C(O)C(F)(F)F,100
7,Nc1nc(N)c2c(Oc3cccc4ccccc34)cccc2n1,96
8,CCN(CC)c1ccc(C(c2ccc(N(CC)CC)cc2)c2ccc([N+](=O)[O-])cc2)cc1,82
9,Cc1cccc(C(=O)NC(NC(=S)Nc2ccc([N+](=O)[O-])cc2)C(Cl)(Cl)Cl)c1 (stereo not given),96
10,CCn1ccc2c(N3CCCCS3(=O)=O)cc(C(=O)N[C@@H](Cc3ccccc3)[C@H](O)CNC3CCCCC3)cc21,98
11,Cc1cc(=O)c(-c2ccc(OCCSc3ccc(C(F)(F)F)cn3)cc2)c(C)[nH]1,97
12,CCNc1cc(C)nc(Nc2ccc(NC(=O)C3CCCC3)cc2)n1,99
13,Cc1cc(N[C@@H](CC(C)C)C(=O)NCCOc2ccccc2)nc(NCCc2ccccc2)n1.O=C(O)C(F)(F)F,94
14,CCOc1ccccc1CNc1nccc(NCc2ccccc2OC)n1,87
15,Cn1cc(CN2CCC(OC(c3ccccc3)c3ccc(Cl)cc3)CC2)cn1 (stereo not given),94
16,COc1ccc(NC(=O)/C=C/c2cc(F)cc(C(F)(F)F)c2)cc1OCCN(C(C)C)C(C)C.O=C(O)C(F)(F)F,97
17,CN(C)c1ccc(C=CC(=O)NC(=O)c2ccccc2O)cc1,92
18,CCc1nc(N)nc(N)c1-c1ccc(F)cc1,96
19,COc1cc(Cc2cnc(N)nc2N)cc(OCCCCc2nnn[nH]2)c1OC,97
20,O=C(Nc1ccc(Cl)cc1)c1cc(Cl)ccc1NC(=O)C1CCc2ccccc2O1 (stereo not given),98

row,Compound,Inhibition [%]
1,NS(=O)(=O)c1cccc(Br)c1,98
2,O=C1C(c2ccccc2)=C(Nc2cccc(OC(F)(F)C(F)F)c2)c2ccccc21,96
3,CC(=O)c1cccc(S(=O)(=O)NCCCNc2nc3cc(C)cc(C)c3cc2C#N)c1,95
4,CC(C)CNCc1ccc(-c2cccc(CN(CCCN3CCN(C)CC3)C(=O)/C=C/c3ccccc3)c2)cc1.O=C(O)C(F)(F)F,95
5,Cc1cc(N2CCC(NS(=O)(=O)c3ccccc3)CC2)nc(Nc2cccc(C#N)c2)n1.O=C(O)C(F)(F)F,93
6,Cc1cc(F)ccc1-c1nc(NCC(O)CNCCc2ccccc2)nc2c1ccc(=O)n2-c1c(F)cccc1F.O=C(O)C(F)(F)F (stereo not given),100
7,Cl.Cl.N=C(N)c1cccc(-c2cc(-c3cccc(C(=N)N)c3)on2)c1,96
8,CCCCCCCN1CCC(NC(=O)Nc2ccnc3ccc(OC)cc23)C(C(=O)OCC)C1.O=C(O)C(=O)O (stereo not given),100
9,CC(C)NCC(O)COc1ccc(Cc2ccc(OCC(O)CNC(C)C)cc2)cc1.Cl (stereo not given),100
10,Cc1cc(OC(C)C(=O)N2CCc3ccccc32)ccc1Cl (stereo not given),89
11,CC(=O)C1=NN(c2ccc(C)cc2)C(c2cccs2)N1c1ccccc1 (stereo not given),89
12,COc1cc(Cn2ccc3c4c(N)nc(N)nc4ccc32)cc(OC)c1OC,94
13,COc1ccc(-c2cccc(NC(=O)c3ccccc3)c2)cc1CN1CCCN(C)CC1.O=C(O)C(F)(F)F,98
14,COc1ccc(-c2ccc(NC(=O)c3cccc(Cl)c3)cc2)cc1CN1CCCC1.O=C(O)C(F)(F)F,100
15,Cc1nc(C)c(-c2ccc(Oc3ccc(Cl)cc3Cl)cc2)c(O)c1Br,98
16,CN1CCC(NCc2cccc(-c3ccc(S(=O)(=O)NCCc4ccccn4)c(F)c3)c2)CC1.O=C(O)C(F)(F)F,98
17,COc1cccc(C(=O)NC(c2ccc(Cl)cc2Cl)c2cc(Cl)c3cccnc3c2O)c1 (stereo not given),100
18,CC(C)(C)c1ccc(CNCC(C)(C)c2nc(-c3ccnc(N)n3)c(-c3ccc(Cl)c(O)c3)[nH]2)cc1.Cl,100
19,Fc1ccc2[nH]c(-c3ccc(-c4ccc(CNCCc5ccncc5)cc4)cc3)nc2c1.O=C(O)C(F)(F)F,100
20,CCOC(=O)c1ccc(-c2cnc(N)c(-c3nc4cccc(C)c4[nH]3)c2)cc1,100
